Our source for the SARS-CoV-2 infection rate values is the supplement of paper PMC13380429.

This assay has as its system Vero E6 infected with SARS-CoV-2. In words: SARS-CoV-2 infection rate relative to infected DMSO; higher = more infection, active = 60 or less. To be noted: 24 h.
As for `CC1=C(/C=C/C(C)=C/C=C/C(C)=C/CO)C(C)(C)CCC1` [retinol] (10 µM), the SARS-CoV-2 infection rate was 110% (inactive).

In the case of `C[N+](C)(C)NCCC(=O)O` [meldonium] (10 µM), the SARS-CoV-2 infection rate was 88.5% (inactive).

Regarding `O=C1c2ccccc2-n2c1nc1ccccc1c2=O` [tryptanthrin] (10 µM), the SARS-CoV-2 infection rate was 96% (inactive).

In the case of `O=C(Cc1ccc(Cl)c(Cl)c1)N1CCCC[C@@H]1CN1CCCC1` (10 µM), the SARS-CoV-2 infection rate was 91.5% (inactive).

In the case of `Cc1cc(C(C)(C)C)c(O)c(C)c1CC1=NCCN1` [oxymetazoline] (10 µM), the SARS-CoV-2 infection rate is 100% (inactive).

As to `CN(C(=O)CN(CCO)CC(=O)N(C)C(C)(C)Cc1ccccc1)C(C)(C)Cc1ccccc1` [oxethazaine] (10 µM), the SARS-CoV-2 infection rate is 102% (inactive).

For `O=C(O)Cc1ccc(OCc2ccccc2)c(Cl)c1` [benzofenac] (10 µM), the SARS-CoV-2 infection rate is 106% (inactive).

In the case of `N#Cc1c(N(CC(=O)O)CC(=O)O)sc(C(=O)O)c1CC(=O)O` [Strontium Ranelate] (10 µM), the SARS-CoV-2 infection rate was 107% (inactive).

Turning to `CC(=O)OC[C@H](N)C(=O)O` [O-acetyl-L-serine] (10 µM), the SARS-CoV-2 infection rate is 88% (inactive).

For the compound `Cc1ccc(C(=O)Nc2ccc(Oc3cc4cnn(C)c4cc3-c3cn[nH]c3)c(F)c2)c(=O)n1-c1ccc(F)cc1` (0.833333 µM), the SARS-CoV-2 infection rate was 106% (inactive).

For `O=NO` [sodium-nitrite] (10 µM), the SARS-CoV-2 infection rate was 108% (inactive).

Turning to `CCN(CC)CCOCCOC(=O)C1(c2ccccc2)CCCC1` [carbetapentane] (10 µM), the SARS-CoV-2 infection rate was 83% (inactive).

Turning to `Cc1ccc(/N=C/N(C)/C=N/c2ccc(C)cc2C)c(C)c1` [amitraz] (10 µM), the SARS-CoV-2 infection rate was 106% (inactive).
